Our source for the growth values is PubChem BioAssay (NCI).

Test systems include NCI-H226 lung; NCI-H322M lung; HOP-62 NSCLC; NCI-H460 lung; HOP-92 NSCLC; NCI-H522 lung; 786-0 renal; COLO 205 colon; DU-145 prostate; K-562 leukemia; MDA-MB-231 breast; RXF 393 renal; SF-295 CNS; SF-539 CNS; UACC-257 melanoma; M14 melanoma; A549/ATCC NSCLC; MALME-3M melanoma; SF-268 CNS.
Holding throughout (test): NCI-60 one-dose screen, 48 h (100 = growth as untreated, 0 = no growth, -100 = all killed)
Common to all, as to conditions: 10 µM unless noted

The structures appear in SMILES notation. Several values for one entry are separate records, joined by “and”; a condition that tells them apart may be missing. Equal values may be shown once. Compounds without any hit were thinned out: in the full panel of roughly 83,000, 20% have a hit.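 Method: cells in 96-well plates; compound added at one concentration; 48 h incubation; percent growth measured; values under 10 scored active.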 Activity calls are given as the source filed them.

As for `COc1ccc2ccccc2c1/C=N/N1CCCCC1`, the growth with NCI-H226 lung is 102% (inactive); in the assay on NCI-H322M lung, 105% (inactive); in the assay with HOP-62 NSCLC, 101% (inactive); in the assay with NCI-H460 lung, 109% (inactive); in the assay on HOP-92 NSCLC, 67.8% (inactive); with NCI-H522 lung, 86.9% (inactive). The growth with 786-0 renal is 96.1% (inactive); in the assay on COLO 205 colon, 102% (inactive); with DU-145 prostate it was 108% (inactive); in the assay with K-562 leukemia, 91.5% (inactive); with MDA-MB-231 breast, 99.4% (inactive); with RXF 393 renal, 100% (inactive). Further, the growth was 96.4% (inactive) in the assay on SF-295 CNS, 89.5% (inactive) with SF-539 CNS, 99.7% (inactive) in the assay with UACC-257 melanoma and 108% (inactive) in the assay with M14 melanoma.

For `CC1=C(/C=C/C(C)=C/C=C/C(C)=C/C(=O)Nc2ccc(O)cc2)C(C)(C)CCC1`, the growth is 74.3% (inactive) in the assay on NCI-H226 lung; 101% (inactive) in the assay on NCI-H322M lung; 88.6% (inactive) in the assay with HOP-62 NSCLC; 27.7% (inactive) in the assay on NCI-H460 lung; 103% (inactive) with HOP-92 NSCLC; -47.6% (active) in the assay with NCI-H522 lung. The growth in the assay on A549/ATCC NSCLC was 55.9% (inactive); in the assay on 786-0 renal it was 52.8% (inactive); in the assay with COLO 205 colon, 38.6% (inactive); with DU-145 prostate, 68.4% (inactive); in the assay on MALME-3M melanoma, 76.1% (inactive); in the assay with MDA-MB-231 breast, 54.5% (inactive). The growth in the assay on RXF 393 renal was 60.8% (inactive); with SF-268 CNS, 60.8% (inactive); with SF-295 CNS, 4.64% (active); in the assay with SF-539 CNS, -32.7% (active); in the assay with UACC-257 melanoma, 76.7% (inactive); in the assay on M14 melanoma, 53.5% (inactive).

As to `Nc1ccn(C2OC(CO)C(O)C2O)c(=O)n1` (configuration not stated), the growth in the assay on DU-145 prostate is 24% (inactive) and 12.2% (inactive) and 114% (inactive); in the assay on MDA-MB-231 breast it was 110% (inactive) [middle of 4 runs]; with RXF 393 renal, 90.6% (inactive) and 33.4% (inactive) and 134% (inactive); in the assay with SF-268 CNS, 35.8% (inactive) and 41.2% (inactive) and 104% (inactive).

Consider `CC(C)C(=O)Nc1ccc([N+](=O)[O-])c(C(F)(F)F)c1`, for which the growth was 72.5% (inactive) and 82.8% (inactive) with NCI-H226 lung; 104% (inactive) and 113% (inactive) in the assay with NCI-H322M lung; 94.9% (inactive) and 84.2% (inactive) in the assay with HOP-62 NSCLC; 83.8% (inactive) and 109% (inactive) in the assay with NCI-H460 lung; 53.9% (inactive) and 91.1% (inactive) in the assay with HOP-92 NSCLC; 79.2% (inactive) and 79.1% (inactive) with NCI-H522 lung. The growth is 81.4% (inactive) and 103% (inactive) with A549/ATCC NSCLC; 96.4% (inactive) and 87.2% (inactive) in the assay on 786-0 renal; 93.5% (inactive) and 117% (inactive) in the assay on COLO 205 colon; 74% (inactive) and 113% (inactive) with DU-145 prostate; 57.1% (inactive) and 62.1% (inactive) in the assay on K-562 leukemia; 83.3% (inactive) and 88% (inactive) with MALME-3M melanoma. The growth in the assay with MDA-MB-231 breast is 84.7% (inactive) and 102% (inactive); in the assay on RXF 393 renal, 104% (inactive); in the assay with SF-268 CNS it was 88.6% (inactive) and 102% (inactive); in the assay with SF-295 CNS, 76.7% (inactive) and 92% (inactive); with SF-539 CNS, 96.9% (inactive) and 92.7% (inactive); in the assay on UACC-257 melanoma, 108% (inactive) and 112% (inactive). In the assay with M14 melanoma, the growth is 98.9% (inactive) and 92.9% (inactive).

In the case of `CC(/C=N/N1C(=O)c2ccccc2C1=O)c1ccccc1` (configuration not stated), the growth was 90.6% (inactive) in the assay with NCI-H226 lung; 98.1% (inactive) in the assay on NCI-H322M lung; 112% (inactive) in the assay with HOP-62 NSCLC; 108% (inactive) in the assay on NCI-H460 lung; 104% (inactive) with NCI-H522 lung; 88.3% (inactive) in the assay on A549/ATCC NSCLC. Besides, the growth was 102% (inactive) in the assay on 786-0 renal; 114% (inactive) in the assay on COLO 205 colon; 115% (inactive) in the assay on DU-145 prostate; 106% (inactive) in the assay with K-562 leukemia; 101% (inactive) in the assay on MALME-3M melanoma; 108% (inactive) with MDA-MB-231 breast. The growth was 101% (inactive) in the assay with RXF 393 renal; 117% (inactive) in the assay on SF-268 CNS; 90.9% (inactive) in the assay with SF-295 CNS; 106% (inactive) with SF-539 CNS; 90.5% (inactive) in the assay with UACC-257 melanoma; 108% (inactive) in the assay on M14 melanoma.

As for `Cc1c(Cl)cccc1NCN1C(=O)c2ccccc2C1=O`, the growth in the assay with NCI-H226 lung was 98.7% (inactive); in the assay on NCI-H322M lung it was 99.8% (inactive); in the assay with HOP-62 NSCLC, 101% (inactive); in the assay on NCI-H460 lung, 108% (inactive); in the assay with NCI-H522 lung, 81.1% (inactive); in the assay on A549/ATCC NSCLC it was 99.1% (inactive). Moreover, the growth with 786-0 renal was 103% (inactive); with COLO 205 colon it was 105% (inactive); in the assay on DU-145 prostate it was 115% (inactive); in the assay with K-562 leukemia it was 109% (inactive); with MALME-3M melanoma it was 104% (inactive); in the assay with MDA-MB-231 breast it was 121% (inactive). The growth with RXF 393 renal is 107% (inactive); with SF-268 CNS, 107% (inactive); in the assay on SF-295 CNS, 102% (inactive); in the assay on SF-539 CNS it was 102% (inactive); with UACC-257 melanoma it was 100% (inactive); with M14 melanoma it was 110% (inactive).

As for `COc1cc(Nc2nc3ccccc3nc2NS(=O)(=O)c2ccc(NC(=O)c3ccc(C)c(OC)c3)cc2)cc(OC)c1`, the growth in the assay on NCI-H226 lung is 70.8% (inactive) and 6.54% (active); in the assay on NCI-H322M lung, 49.3% (inactive) and -6.86% (active); in the assay with HOP-62 NSCLC, 44.1% (inactive) and -1.64% (active); in the assay on NCI-H460 lung it was 44.4% (inactive) and 10.5% (inactive); in the assay on HOP-92 NSCLC it was -26.5% (active); with NCI-H522 lung it was 40.9% (inactive) and 2.82% (active). In addition, the growth with A549/ATCC NSCLC is 50.2% (inactive) and -9.71% (active); with 786-0 renal, 69.5% (inactive) and -19.2% (active); in the assay on COLO 205 colon, 66% (inactive) and -11.6% (active); with DU-145 prostate, 63.2% (inactive) and 12.9% (inactive); in the assay on K-562 leukemia, 63% (inactive) and 29.3% (inactive); in the assay with MALME-3M melanoma, 30.7% (inactive) and -18.6% (active). Also, the growth is 77.2% (inactive) and 13.5% (inactive) with MDA-MB-231 breast; 75.1% (inactive) and -38.8% (active) in the assay on RXF 393 renal; 54.8% (inactive) and 18.2% (inactive) in the assay with SF-268 CNS; 41.7% (inactive) and -32.8% (active) with SF-295 CNS; 62.7% (inactive) and -35.7% (active) in the assay with SF-539 CNS; 74.7% (inactive) and -18.8% (active) in the assay with UACC-257 melanoma. Also, in the assay with M14 melanoma, the growth was 64.1% (inactive) and 8.75% (active).
